# In the supplement of paper PMC8728848:
# The full list was thinned out, with the strongest signals kept by preference.
# What was measured:
# Experiment in all cases: glycan array binding signal (z-score within array); higher = stronger binding
# Details in all cases: glycan notation: IUPAC condensed, linker removed
# [1] = target: Fuc(a1-2)Gal(b1-3)GalNAc(b1-4)[Neu5Ac(a2-3)]Gal(b1-4)Glc
# Method in brief: (§1)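 From the Consortium for Functional Glycomics database, 3228 arrays were curated, keeping only those whose protein sequence was available. Binding is given as a within-array Z-score averaged across arrays sharing a protein sequence and across linkers. Negative Z-scores can be read as non-binding.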
# [2] = target: Fuc(a1-2)Gal(b1-3)GlcNAc
# Method in brief: as §1
# [3] = target: Fuc(a1-2)Gal(b1-3)GlcNAc(b1-3)Gal(b1-4)Glc
# Method in brief: as §1
# [4] = target: Fuc(a1-2)Gal(b1-3)[Fuc(a1-4)]GlcNAc(b1-2)Man(a1-3)[Fuc(a1-2)Gal(b1-3)[Fuc(a1-4)]GlcNAc(b1-2)Man(a1-6)]Man(b1-4)GlcNAc(b1-4)[Fuc(a1-6)]GlcNAc(b1-4)[Fuc(a1-6)]GlcNAc
# Method in brief: as §1
# [5] = target: Fuc(a1-2)Gal(b1-4)GlcNAc
# Method in brief: as §1
# [6] = target: Fuc(a1-2)Gal(b1-4)GlcNAc6S
# Method in brief: as §1
# [7] = target: Fuc(a1-2)Gal(b1-4)[Fuc(a1-3)]GlcNAc(b1-3)Gal(b1-4)[Fuc(a1-3)]GlcNAc(b1-3)Gal(b1-4)[Fuc(a1-3)]GlcNAc
# Method in brief: as §1
# [8] = target: Fuc(a1-2)Gal6S(b1-4)Glc
# Method in brief: as §1
# [9] = target: Fuc(a1-2)[Gal(a1-3)]Gal(b1-4)GlcNAc
# Method in brief: as §1
# [10] = target: Fuc(a1-2)[Gal(a1-3)]Gal(b1-4)GlcNAc(b1-2)Man
# Method in brief: as §1
# [11] = target: Fuc(a1-2)[Gal(a1-3)]Gal(b1-4)[Fuc(a1-3)]Glc
# Method in brief: as §1
# [12] = target: Fuc(a1-2)[GalNAc(a1-3)]Gal(b1-3)GlcNAc(b1-6)GalNAc
# Method in brief: as §1
# [13] = target: Fuc(a1-2)[GalNAc(a1-3)]Gal(b1-4)GlcNAc(b1-3)GalNAc
# Method in brief: as §1
# [14] = target: Fuc(a1-3)[Gal3S(b1-4)]GlcNAc6S
# Method in brief: as §1
# [15] = target: Fuc(a1-3)[GalNAc(b1-4)]GlcNAc
# Method in brief: as §1
# [16] = target: Fuc(a1-4)GlcNAc
# Method in brief: as §1
# [17] = target: Gal(a1-3)Gal(b1-4)Glc
# Method in brief: as §1
# [18] = target: Gal(a1-3)Gal(b1-4)GlcNAc
# Method in brief: as §1
# [19] = target: Gal(a1-3)Gal(b1-4)GlcNAc(b1-2)Man
# Method in brief: as §1
# [20] = target: Gal(a1-3)Gal(b1-4)GlcNAc(b1-2)Man(a1-3)[Gal(a1-3)Gal(b1-4)GlcNAc(b1-2)Man(a1-6)]Man(b1-4)GlcNAc(b1-4)GlcNAc
# Method in brief: as §1
# [21] = target: Gal(b1-3)GalNAc(b1-3)Gal(a1-4)Gal(b1-4)Glc
# Method in brief: as §1
# [22] = target: Gal(b1-3)GalNAc(b1-4)Gal(b1-4)Glc
# Method in brief: as §1
# [23] = target: Gal(b1-3)GlcNAc(b1-2)Man(a1-3)[Gal(b1-3)GlcNAc(b1-2)Man(a1-6)]Man(b1-4)GlcNAc(b1-4)GlcNAc
# Method in brief: as §1
# [24] = target: Gal(b1-3)GlcNAc(b1-3)GalNAc
# Method in brief: as §1
# [25] = target: Gal(b1-3)[Fuc(a1-4)]GlcNAc(b1-2)Man
# Method in brief: as §1
# [26] = target: Gal(b1-4)GlcNAc(a1-6)Gal(b1-4)GlcNAc
# Method in brief: as §1
# [27] = target: Gal(b1-4)GlcNAc(b1-2)Man(a1-3)Man(b1-4)GlcNAc(b1-4)GlcNAc
# Method in brief: as §1
# [28] = target: Gal(b1-4)GlcNAc(b1-2)Man(a1-3)[Gal(b1-4)GlcNAc(b1-2)Man(a1-6)]Man(b1-4)GlcNAc(b1-4)GlcNAc
# Method in brief: as §1
# [29] = target: Gal(b1-4)GlcNAc(b1-2)Man(a1-3)[GlcNAc(b1-2)Man(a1-6)]Man(b1-4)GlcNAc(b1-4)GlcNAc
# Method in brief: as §1
# [30] = target: Gal(b1-4)GlcNAc(b1-2)[Gal(b1-4)GlcNAc(b1-4)]Man(a1-3)[GlcNAc(b1-4)][Gal(b1-4)GlcNAc(b1-2)[Gal(b1-4)GlcNAc(b1-6)]Man(a1-6)]Man(b1-4)GlcNAc(b1-4)GlcNAc
# Method in brief: as §1
# [31] = target: Gal(b1-4)GlcNAc(b1-3)Gal(b1-3)GalNAc
# Method in brief: as §1
# [32] = target: Gal(b1-4)GlcNAc(b1-3)Gal(b1-4)Glc
# Method in brief: as §1
# [33] = target: Gal(b1-4)GlcNAc(b1-3)Gal(b1-4)GlcNAc(b1-3)Gal(b1-4)GlcNAc(b1-3)Gal(b1-4)GlcNAc(b1-3)Gal(b1-4)GlcNAc(b1-2)[Gal(b1-4)GlcNAc(b1-3)Gal(b1-4)GlcNAc(b1-3)Gal(b1-4)GlcNAc(b1-3)Gal(b1-4)GlcNAc(b1-3)Gal(b1-4)GlcNAc(b1-6)]Man(a1-6)[Gal(b1-4)GlcNAc(b1-3)Gal(b1-4)GlcNAc(b1-3)Gal(b1-4)GlcNAc(b1-3)Gal(b1-4)GlcNAc(b1-3)Gal(b1-4)GlcNAc(b1-2)Man(a1-3)]Man(b1-4)GlcNAc(b1-4)[Fuc(a1-6)]GlcNAc
# Method in brief: as §1
# [34] = target: Gal(b1-4)GlcNAc(b1-6)[Gal(b1-4)GlcNAc(b1-3)]GalNAc
# Method in brief: as §1
# [35] = target: Gal6S(b1-4)Glc6S
# Method in brief: as §1
# [36] = target: GalNAc(b1-3)Gal(a1-4)Gal(b1-4)GlcNAc(b1-3)Gal(b1-4)Glc
# Method in brief: as §1
# [37] = target: GalNAc(b1-4)GlcNAc(b1-2)Man(a1-3)[GalNAc(b1-4)GlcNAc(b1-2)Man(a1-6)]Man(b1-4)GlcNAc(b1-4)GlcNAc
# Method in brief: as §1
# [38] = target: Glc(b1-4)Glc
# Method in brief: as §1
# [39] = target: GlcNAc(a1-4)Gal(b1-4)GlcNAc(b1-3)Gal(b1-4)[Fuc(a1-3)]GlcNAc(b1-3)Gal(b1-4)[Fuc(a1-3)]GlcNAc
# Method in brief: as §1
# [40] = target: GlcNAc(b1-2)[GlcNAc(b1-4)]Man(a1-3)[GlcNAc(b1-4)][GlcNAc(b1-2)[GlcNAc(b1-6)]Man(a1-6)]Man(b1-4)GlcNAc(b1-4)GlcNAc
# Method in brief: as §1
# [41] = target: GlcNAc(b1-3)Gal(b1-4)GlcNAc(b1-3)Gal(b1-4)GlcNAc(b1-3)GalNAc
# Method in brief: as §1
# [42] = target: Neu5Ac(a2-3)Gal(b1-3)GalNAc(b1-3)Gal(a1-4)Gal(b1-4)Glc
# Method in brief: as §1
# [43] = target: Neu5Ac(a2-3)Gal(b1-3)GlcNAc(b1-3)GalNAc
# Method in brief: as §1
# [44] = target: Neu5Ac(a2-3)Gal(b1-4)GlcNAc(b1-2)[Neu5Ac(a2-3)Gal(b1-4)GlcNAc(b1-6)]Man(a1-6)[Neu5Ac(a2-3)Gal(b1-4)GlcNAc(b1-2)Man(a1-3)]Man(b1-4)GlcNAc(b1-4)GlcNAc
# Method in brief: as §1
# [45] = target: Neu5Ac(a2-3)Gal(b1-4)GlcNAc(b1-3)Gal(b1-4)GlcNAc(b1-3)Gal(b1-4)GlcNAc(b1-2)Man(a1-3)[Neu5Ac(a2-3)Gal(b1-4)GlcNAc(b1-3)Gal(b1-4)GlcNAc(b1-3)Gal(b1-4)GlcNAc(b1-2)Man(a1-6)]GalNAc
# Method in brief: as §1
# [46] = target: Neu5Ac(a2-3)[GalNAc(b1-4)]Gal(b1-4)Glc
# Method in brief: as §1
# [47] = target: Neu5Ac(a2-6)Gal(b1-4)GlcNAc(b1-2)Man(a1-3)[Man(a1-6)]Man(b1-4)GlcNAc(b1-4)GlcNAc
# Method in brief: as §1
# [48] = target: Neu5Ac(a2-6)Gal(b1-4)GlcNAc(b1-2)Man(a1-3)[Neu5Ac(a2-3)Gal(b1-4)GlcNAc(b1-2)Man(a1-6)]Man(b1-4)GlcNAc(b1-4)GlcNAc
# Method in brief: as §1
# [49] = target: Neu5Ac(a2-6)Gal(b1-4)GlcNAc(b1-2)[Neu5Ac(a2-6)Gal(b1-4)GlcNAc(b1-4)]Man(a1-3)[GlcNAc(b1-4)][Neu5Ac(a2-6)Gal(b1-4)GlcNAc(b1-2)[Neu5Ac(a2-6)Gal(b1-4)GlcNAc(b1-6)]Man(a1-6)]Man(b1-4)GlcNAc(b1-4)GlcNAc
# Method in brief: as §1
# [50] = target: Neu5Ac(a2-6)Gal(b1-4)GlcNAc(b1-3)Gal(b1-4)GlcNAc(b1-3)GalNAc
# Method in brief: as §1
# [51] = target: Neu5Ac(a2-6)Gal(b1-4)GlcNAc(b1-6)[Gal(b1-3)GlcNAc(b1-3)]Gal(b1-4)Glc
# Method in brief: as §1
# [52] = target: Neu5Ac(a2-6)Gal(b1-4)GlcNAc(b1-6)[Gal(b1-3)]GalNAc
# Method in brief: as §1
# [53] = target: Neu5Ac(a2-8)Neu5Ac(a2-8)Neu5Ac(a2-8)Neu5Ac(a2-3)[GalNAc(b1-4)]Gal(b1-4)Glc
# Method in brief: as §1
# [54] = target: Neu5Gc(a2-8)Neu5Gc(a2-3)Gal(b1-4)GlcNAc
# Method in brief: as §1
binder,measurement,setting,value
PX14343C-bfa-541-26-541 (Bacteroides fragilis) (protein) KAPLDEIADDSFWSDETLVKYYVNDLYSEISVDGLQLQENRSDNSVSAQRDKYRASWFKFNYDMVSASDPQDDDVWEDYYVKVRKCNRFFERIGTSTIEESEKSRLTGEVHFLRAMFYFEMVKRYGGVILLDKVLTMEDNWEIPRSSEKECYDFILEDLKKATEMLPASYGSREKGRATKGAAYALKSRVELYDKRYEDVIKSCAEVYKLGYELVDGTTPEKYRSIWWTTNKDNKEIIFDVQYKSPDVYNNMMVCNMVTYINDKYGDRGWGGLGPTQELIDAFEMADGTPATQYSQAPADQVFDINTCGIYEGREPRFYANIVFHGSQIFFNADKGAVTVDRYLMDTPDKGDGSLTGYNVWKWIDYDNYNYPYAGAGSPDFSTNWIILRYAEIYLNDAEARLETGDVEGARKAVNMIRQRVGLPDLTESDPEKLRELIRKERRIEFAFEEQRFYDVRRWKIGPETQTTLHGVRFVSPTEFKVTKTDIRTWNDRLYLTPVPHDEIVRSSVLKQNLGY,glycan array binding signal (z-score),[1],1.52
same,glycan array binding signal (z-score),[2],0.399
same,glycan array binding signal (z-score),[3],-0.05
same,glycan array binding signal (z-score),[4],0.403
same,glycan array binding signal (z-score),[5],-0.892
same,glycan array binding signal (z-score),[6],-0.542
same,glycan array binding signal (z-score),[7],-0.071
same,glycan array binding signal (z-score),[8],3.12
same,glycan array binding signal (z-score),[9],-0.674
same,glycan array binding signal (z-score),[10],-0.447
same,glycan array binding signal (z-score),[11],-0.83
same,glycan array binding signal (z-score),[12],0.051
same,glycan array binding signal (z-score),[13],0.855
same,glycan array binding signal (z-score),[14],-0.963
same,glycan array binding signal (z-score),[15],0.848
same,glycan array binding signal (z-score),[16],-0.619
same,glycan array binding signal (z-score),[17],-0.559
same,glycan array binding signal (z-score),[18],7.53
same,glycan array binding signal (z-score),[19],-1.04
same,glycan array binding signal (z-score),[20],2.85
same,glycan array binding signal (z-score),[21],-0.233
same,glycan array binding signal (z-score),[22],-0.284
same,glycan array binding signal (z-score),[23],2.98
same,glycan array binding signal (z-score),[24],0.08
same,glycan array binding signal (z-score),[25],-0.63
same,glycan array binding signal (z-score),[26],8.35
same,glycan array binding signal (z-score),[27],0.345
same,glycan array binding signal (z-score),[28],-1.05
same,glycan array binding signal (z-score),[29],-1.28
same,glycan array binding signal (z-score),[30],3.53
same,glycan array binding signal (z-score),[31],-0.401
same,glycan array binding signal (z-score),[32],0.261
same,glycan array binding signal (z-score),[33],0.758
same,glycan array binding signal (z-score),[34],0.249
same,glycan array binding signal (z-score),[35],1.46
same,glycan array binding signal (z-score),[36],-0.667
same,glycan array binding signal (z-score),[37],3.4
same,glycan array binding signal (z-score),[38],-0.686
same,glycan array binding signal (z-score),[39],1.91
same,glycan array binding signal (z-score),[40],0.147
same,glycan array binding signal (z-score),[41],-0.553
same,glycan array binding signal (z-score),[42],0.978
same,glycan array binding signal (z-score),[43],0.246
same,glycan array binding signal (z-score),[44],0.43
same,glycan array binding signal (z-score),[45],5.05
same,glycan array binding signal (z-score),[46],3.41
same,glycan array binding signal (z-score),[47],3.29
same,glycan array binding signal (z-score),[48],0.23
same,glycan array binding signal (z-score),[49],-0.339
same,glycan array binding signal (z-score),[50],-0.036
same,glycan array binding signal (z-score),[51],5.89
same,glycan array binding signal (z-score),[52],-0.647
same,glycan array binding signal (z-score),[53],1.9
same,glycan array binding signal (z-score),[54],-0.342
